# In the library only some 0.3% were active in any assay of this set; here they are far more common.
# mcGAS lum – cyclic GMP-AMP synthase inhibitors, mouse, primary biochemical chemiluminescence. Q8C6L5. recombinant cGAS, Kinase-Glo ATP depletion luminescence. inhibition, % at 12.5 µM. actives 0.15% (n = 160,000). AID 1259399, 2018;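 further: 0% = negative control wells and 100% = reference inhibitor with no enzyme activity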
# Target sequence (Q8C6L5 whole entry, looked up): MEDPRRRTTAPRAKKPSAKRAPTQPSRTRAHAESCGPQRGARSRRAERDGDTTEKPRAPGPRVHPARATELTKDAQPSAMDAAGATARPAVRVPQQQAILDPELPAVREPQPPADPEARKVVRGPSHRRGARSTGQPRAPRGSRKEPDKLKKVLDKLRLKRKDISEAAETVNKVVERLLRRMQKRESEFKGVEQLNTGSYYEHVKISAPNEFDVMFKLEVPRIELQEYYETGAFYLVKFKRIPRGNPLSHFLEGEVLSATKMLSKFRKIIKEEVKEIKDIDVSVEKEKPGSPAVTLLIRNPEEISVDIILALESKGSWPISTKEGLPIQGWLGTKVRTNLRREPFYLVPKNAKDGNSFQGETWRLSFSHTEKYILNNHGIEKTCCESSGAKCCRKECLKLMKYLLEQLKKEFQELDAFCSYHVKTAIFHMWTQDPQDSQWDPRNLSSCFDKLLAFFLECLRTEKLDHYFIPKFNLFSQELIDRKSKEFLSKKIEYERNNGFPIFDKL
# hcGAS inh – Primary biochemical luminescence assay for human cyclic GMP-AMP synthase inhibitors | actives 0.081% (n = 290,000) | AID 1259398, 2018 | inhibition, % at 12.5 µM | recombinant h-cGAS, ATP depletion, Kinase-Glo luminescence;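 further: 0% = vehicle reaction and 100% = reaction without DNA for no activity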
# NPYLR7 ag – agonists of mosquito NPYLR7 receptor, primary screen, cell-based, Aedes aegypti, calcium fluorescence, mosquito biting behavior; Aedes aegypti neuropeptide Y-like receptor 7 (NPYLR7); HEK293T NPYLR7/Galpha15, GCaMP6s calcium fluorescence; activation, % at 10 µM; actives 0.15% (n = 270,000); AID 1259423, 2018; in the data active means activation above about 40%;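 further: 0% = vehicle and 100% = reference agonist at the receptor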
# * = called active by the depositor; · = not tested or not shown; + = active, no number; ! = a repeat was not active. Unless noted, no stated cut-off is given here; in the data, active means inhibition above about 40%; inactive means the rest.
SMILES,mcGAS lum,hcGAS inh,NPYLR7 ag
Cc1noc(C)c1N(C)S(=O)(=O)c1cc(C(F)(F)F)cc(C(F)(F)F)c1,-13,-8,-2
CCCc1cc(=O)n2[nH]c(COC)c(-c3ccc(C)cc3)c2n1,·,-5,-17
CSc1ccc(C2CC(c3cccs3)=Nc3ncnn32)cc1 (stereo not drawn),·,-5,124*
CC(NCCC(c1ccccc1)c1ccccc1)c1ccccc1 (stereo not drawn),-5,-4,59*!
C=C1C(=O)O[C@@H]2C[C@@]3(C)CCC[C@H](C)C3=C[C@H]12,93*,-4,-6
Nc1ccccc1-c1nc(-c2ccccc2)nc2ccccc12,-7,-2,-7
COc1cc(C=C(C#N)S(=O)(=O)c2cc(Br)ccc2Br)ccc1O,·,-2,170*
CC1CCC(C(N)=O)CN1C(=O)COc1ccc(Cl)c2cccnc12 (stereo not drawn),·,9,-3
O=C(c1ccccc1)c1ccc2c3c(cccc13)C(=O)N(c1ccccc1)C2=O,1,4,-15
CCNc1nc(NC(C)C)nc(SCCOc2ccccc2)n1,·,3,6
O=C(c1cccnc1Cl)N1CCOC(COCc2ccccc2F)C1 (stereo not drawn),-8,-5,51*
O=C(CSc1nc(=O)n(CCCO)c2c1CCCC2)Nc1cccc([N+](=O)[O-])c1,47*,-6,-3
CC(Oc1ccccc1F)C(=O)NNS(=O)(=O)c1ccc(F)c(Cl)c1 (stereo not drawn),·,-5,-2
CCOC(=O)c1ccc(OC2CC3CCC(C2)N3C(=O)c2ccc(CSc3ccccn3)cc2)cc1 (stereo not drawn),-6,-13,2
Nc1nc(Cl)nc2c1ncn2[C@@H]1O[C@H](CO)[C@@H](O)[C@H]1O,·,1,76*
Cc1ccc(-c2ccnc3c(C(=O)O)cnn23)o1,·,-7,20
COc1cc(C=CC(=O)c2ccc(C#N)cc2)ccc1O,3,2,3
O=c1oc2c(CN3CCN(CCO)CC3)c(O)ccc2cc1-c1ccccc1,-8,-8,4
CCN1C(=Cc2cc(C)[n+](CC3CCCO3)c(C)c2)Sc2ccccc21 (stereo not drawn),-4,-1,123*
O=C(CCc1cccnc1)N1CCOC(COc2cccc(C(F)(F)F)c2)C1 (stereo not drawn),·,-4,9
COCCN(Cc1cccc(OC)c1)CC(O)COc1ccc(OC)cc1 (stereo not drawn),-2,-1,11
CSc1nnc2c(n1)OC(c1cn[nH]c1-c1ccccc1)Nc1ccccc1-2 (stereo not drawn),-4,-9,2
NC(=NC1C2CC3CC(C2)CC1C3)Nc1ccc(I)cc1 (stereo not drawn),·,-3,43*
Cc1cc(O)c(CN2CCN(CCO)CC2)c2c1C(=O)/C(=C/c1ccco1)O2,-10,-2,28
O=C(NCCc1cccnc1)c1ccc(-c2cc(-c3ccc(N4CCCCC4)cc3)n[nH]2)cc1,-1,0,-4
SMILES,mcGAS lum,hcGAS inh,NPYLR7 ag
CCOc1ccc(Cc2nnc(N(C)c3ccccc3)[nH]c2=O)cc1,·,-5,10
CC(C)S(=O)(=O)NC(=O)C1(C)CCN1C(=O)c1cccc(F)c1 (stereo not drawn),·,3,2
COc1cc(/C=C2\C(=N)N3N=CSC3=NC2=O)cc(Br)c1OC(=O)c1ccco1,·,6,49*
O=C(Nc1cccc(F)c1)N[C@H]1CCCCNC1=O,-3,-1,-8
Cc1cccc(CN2CCN(c3cccc(Cl)c3)C(=O)C2C)c1 (stereo not drawn),-5,-5,-1
Cc1ccc(CN(C(=O)c2cc3cc(Cl)ccc3[nH]2)C(C)C)o1,·,-6,118*
CCCCCCCCCCCCCCCC(=O)NCCO,-3,-8,5
CCc1ccccc1C1c2cccn2CCCN1Cc1ccccc1[N+](=O)[O-] (stereo not drawn),-3,1,12
O=C(c1cc(-c2ccccc2)on1)N1CCCC(N2CCC(CO)CC2)C1 (stereo not drawn),·,-5,13
O=C(CC(c1cccc([N+](=O)[O-])c1)c1c[nH]c2ccccc12)NC1CC1 (stereo not drawn),-5,-6,41*
Cc1cc(C)n2c(NCc3ccccc3)c(-c3cccc(Cl)c3)nc2c1,-3,-3,-2
Cc1cc(C(=O)NCCc2ccccc2)n2nc(C(C)(C)C)cc2n1,-5,-6,18
CCCC(CCC)C(=O)NCCc1cc2cc(C)c(C)cc2[nH]c1=O,-7,-5,1
CCCCCCCCCCCCNC(=O)c1c(O)c2ccccc2[nH]c1=O,-3,45*,-3
COc1ccc(CCN2COc3ccc4c(c3C2)O/C(=C\c2ccncc2)C4=O)cc1OC,11,-2,55*
COc1ccc(C(C)NS(=O)(=O)c2ccc(Cl)cc2C(F)(F)F)cc1F (stereo not drawn),·,2,107*
O=C(NCc1cccc(C(F)(F)F)c1)c1csc(CSc2nnc(-c3ccncc3)n2-c2cccc(C(F)(F)F)c2)n1,1,-1,-8
CCOC=C(C#N)c1nc(C)cs1,·,-3,84*

# Compound activity from PubChem BioAssay.
